# Source: PubChem
# LAP4 TOR yeast: alters LAP4-GFP fluorescence in TOR pathway yeast screen | S. cerevisiae LAP4-GFP multiplex, flow cytometry GFP, 3 h; median GFP as percent of DMSO wells | GFP response vs DMSO, % at 10 µM | 0.34% of 320,000 active | AID 2023;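 active = GFP response vs DMSO above a set limit, about the screen mean plus 3 SD, cut at about 150% in these data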
# MEP2 TOR yeast: alters MEP2-GFP fluorescence in TOR pathway yeast screen. S. cerevisiae MEP2-GFP strain, flow cytometry GFP, 3 h; 100% = DMSO control level. GFP response vs DMSO, % at 10 µM. 0.51% of 330,000 active;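 active = GFP response versus DMSO above a set limit, roughly screen mean plus 3 SD, cut at about 180% in these data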;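 note: median GFP fluorescence of the barcode-gated MEP2-GFP cells per well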
# VLA-4 inh: inhibition in a human VLA-4 binding assay | VLA-4 expressing cells, ligand binding flow cytometry | inhibition, % (about 7 µM as worked out from the volumes in the protocol) | 0.2% of 330,000 active; in the data active = inhibition above about 50%
# Target sequence (P13612 whole entry, looked up): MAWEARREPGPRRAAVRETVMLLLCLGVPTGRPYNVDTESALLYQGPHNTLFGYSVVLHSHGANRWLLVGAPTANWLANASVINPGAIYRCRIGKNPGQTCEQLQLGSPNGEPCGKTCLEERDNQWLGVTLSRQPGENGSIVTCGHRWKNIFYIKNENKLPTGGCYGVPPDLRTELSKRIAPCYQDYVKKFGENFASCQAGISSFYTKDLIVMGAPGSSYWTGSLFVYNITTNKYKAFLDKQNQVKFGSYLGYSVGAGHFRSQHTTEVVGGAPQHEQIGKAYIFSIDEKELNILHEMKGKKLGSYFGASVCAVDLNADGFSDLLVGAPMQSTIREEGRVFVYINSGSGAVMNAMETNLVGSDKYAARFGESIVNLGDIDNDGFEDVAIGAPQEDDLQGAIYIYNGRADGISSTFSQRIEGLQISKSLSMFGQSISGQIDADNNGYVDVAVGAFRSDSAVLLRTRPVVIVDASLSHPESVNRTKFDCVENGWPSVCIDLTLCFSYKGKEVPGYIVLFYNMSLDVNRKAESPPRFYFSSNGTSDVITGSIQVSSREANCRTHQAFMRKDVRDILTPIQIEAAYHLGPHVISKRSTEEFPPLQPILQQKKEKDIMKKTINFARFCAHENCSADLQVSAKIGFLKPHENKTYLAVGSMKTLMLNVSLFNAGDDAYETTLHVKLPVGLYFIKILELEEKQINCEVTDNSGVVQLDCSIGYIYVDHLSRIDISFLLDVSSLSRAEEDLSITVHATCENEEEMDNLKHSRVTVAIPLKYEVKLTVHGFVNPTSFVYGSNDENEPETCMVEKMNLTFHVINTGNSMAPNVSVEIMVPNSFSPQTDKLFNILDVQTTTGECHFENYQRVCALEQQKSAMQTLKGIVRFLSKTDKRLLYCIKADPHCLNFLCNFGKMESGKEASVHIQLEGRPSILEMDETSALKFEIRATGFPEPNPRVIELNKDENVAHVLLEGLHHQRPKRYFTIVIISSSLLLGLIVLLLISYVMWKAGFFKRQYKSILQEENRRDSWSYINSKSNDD
# RPL19A-GFP yeast: alters RPL19A-GFP fluorescence in TOR pathway yeast screen; S. cerevisiae RPL19A-GFP strain, flow cytometry, 3 h; hits give low values; percent response vs DMSO, % at 10 µM; 0.3% of 330,000 active; AID 2025;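 active = percent response vs DMSO below 50%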;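 note: median channel GFP fluorescence of the barcoded RPL19A-GFP strain; ratio of sample median GFP to plate DMSO average so 100% = DMSO; lower means less RPL19A-GFP as with rapamycin TOR inhibition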
# CIT2 TOR yeast: yeast TOR pathway CIT2-GFP modulation | 0.065% of 320,000 active | GFP response vs DMSO, % at 10 µM | S. cerevisiae CIT2-GFP strain, flow cytometry, 3 h; 100 means same as DMSO wells;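 active = GFP response relative to DMSO above a set limit, near the screen mean plus 3 SD, cut at about 150% in these data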;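 note: ratio of well median GFP fluorescence to mean of DMSO wells on the plate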
# AGP1-GFP MLPCN: modulators of TOR pathway AGP1-GFP in S. cerevisiae. 0.02% of 320,000 active. S. cerevisiae AGP1-GFP multiplex flow cytometry, 3 h; GFP as percent of DMSO wells. GFP response vs DMSO, % at 10 µM;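 active = GFP response relative to DMSO above a set limit, near screen average plus 3 SD, cut at about 150% in these data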;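 note: median GFP channel fluorescence of the gated AGP1 strain per well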
# LAP4-GFP pick2: second confirmation of modulators of TOR reporter LAP4-GFP in yeast | shares compounds with LAP4 TOR yeast | S. cerevisiae LAP4-GFP strain, flow cytometry GFP, 3 h | GFP response vs DMSO, % at 10 µM | 20% of 590 active | AID 2621;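 active = GFP signal as percent of the solvent control above about 150%, meaning raised reporter expression, limit read from the data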;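 note: ratio of well median GFP fluorescence to plate DMSO mean so 100% = DMSO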
# MEP2 cherry2: second confirmation of modulators of TOR reporter MEP2-GFP in yeast; shares compounds with LAP4 TOR yeast; S. cerevisiae MEP2-GFP strain, flow cytometry GFP, 3 h; GFP response vs DMSO, % at 10 µM; 10% of 590 active;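 active = GFP signal above 150% of the solvent control wells, that is a rise of more than half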;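 note: median channel GFP fluorescence of all gated yeast cells per well; ratio of median GFP to plate DMSO average so 100% = DMSO level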
# RPL19A-GFP pick2: second confirmation of modulators of TOR reporter RPL19A-GFP in yeast; shares compounds with LAP4 TOR yeast; S. cerevisiae RPL19A-GFP strain, flow cytometry GFP, 3 h; hits give low values; 100% means same as DMSO wells; GFP response vs DMSO, % at 10 µM; 3% of 590 active; AID 2623;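 active = under 65% GFP response relative to DMSO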;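 note: median GFP channel fluorescence per well over the all cells gate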
# CIT2 GFP CP2: yeast CIT2-GFP TOR reporter modulation, second cherry pick | S. cerevisiae CIT2-GFP strain, flow cytometry GFP, 3 h; DMSO control wells read 100% | shares compounds with LAP4 TOR yeast | AID 2624 | GFP response vs DMSO, % at 10 µM | 8% of 590 active;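 active = GFP response vs DMSO above about 150%, limit read from the data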;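 note: median green fluorescence per well over all gated yeast cells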
# AGP1-GFP pick2: yeast AGP1-GFP TOR reporter modulation, second cherry pick. AID 2643. percent response vs DMSO, % at 10 µM. shares compounds with LAP4 TOR yeast. 590 tested, under 10 active. S. cerevisiae AGP1-GFP strain, flow cytometry GFP, 3 h;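 active = over 150 percent of DMSO response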;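 note: median GFP channel fluorescence over all cells without mother daughter split; sample median GFP divided by mean DMSO control so 100% equals DMSO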
# s288c autofluor: counter-screen for compound autofluorescence in yeast s288c cells; AID 2757; S. cerevisiae s288c, 520 nm autofluorescence, flow cytometry, 3 h; hits give high values; zero means same as solvent-only cells; 610 tested, under 10 active; shares compounds with LAP4 TOR yeast; fluorescence change (kMESF span) at 33 µM;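 active = fluorescence span over the dose series, or activity score, above about 33, limit read from the data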
# * hit, by the source's call; . = no result given. Compounds with a hit are over-represented: about 1.1% of the library has one in this group of screens.
SMILES,LAP4 TOR yeast,MEP2 TOR yeast,VLA-4 inh,RPL19A-GFP yeast,CIT2 TOR yeast,AGP1-GFP MLPCN,s288c autofluor,others
CCN1CCCC1CNC(=O)C(=O)NCc1ccccc1 (configuration not stated),98,101,11,98,99,96,.,
CCN(CC)c1ccc2cc(-c3nc(-c4ccc(OC)cc4)cs3)c(=O)oc2c1,160*,221*,.,119,204*,94,7.5,
COc1cc(C=C2C(=O)c3ccccc3C2=O)cc(OC)c1,120,91,-6,93,89,91,0,LAP4-GFP pick2=99;MEP2 cherry2=96;RPL19A-GFP pick2=98;CIT2 GFP CP2=106;AGP1-GFP pick2=101
Cc1cc(C)nc(SCC(=O)N(C)CC(=O)Nc2c(Cl)cccc2Cl)n1,93,98,-2,93,103,95,.,
COc1cc(/C=C2\C(=O)ON=C2c2ccccc2)cc(Cl)c1O,117,111,-74,112,108,109,.,
Cc1noc2ncnc(N3CCCC3)c12,93,102,2,103,96,98,.,
CC1=C(C(=O)OC2CCCCC2)C(c2ccc(F)cc2)NC(=O)N1 (configuration not stated),93,103,4,102,101,102,.,
C/C(=N\OC(=O)c1ccc(Br)cc1)c1ccccn1,94,87,0,100,94,96,.,
Cc1cc(S(=O)(=O)c2ccc([N+](=O)[O-])cn2)ccc1Br,147,85,7,81,91,87,.,
C=CCn1c(-c2sc3nc(C)cc(C)c3c2N)n[nH]c1=S,112,105,3,99,100,107,.,
O=C(COC(=O)c1ccc[nH]c1=O)NC1CCCCC1,98,93,18,95,84,99,.,
Cc1cccnc1Nc1nc(-c2ccccn2)cs1,104,103,9,62,67,63,2,LAP4-GFP pick2=165*;MEP2 cherry2=155*;RPL19A-GFP pick2=98;CIT2 GFP CP2=115;AGP1-GFP pick2=88
CCSc1ccc(-c2nn(-c3ccccc3)cc2/C=C(/C#N)C(=O)NC)cc1,74,171,13,60,82,68,.,LAP4-GFP pick2=92;MEP2 cherry2=94;RPL19A-GFP pick2=102;CIT2 GFP CP2=110;AGP1-GFP pick2=95
N/C(Cc1ccc(Cl)c(Cl)c1)=N\OC(=O)c1cccs1,219*,115,30,86,111,63,1,
O=C(Nc1ccc(NC(=O)c2cc3ccccc3o2)cc1)c1ccc2c(c1)OCCO2,99,99,0,101,106,104,0.1,
N#C/C(=C\c1cc(Cl)c(OCc2ccc(Cl)cc2)c(Cl)c1)C(N)=O,105,102,3,97,100,101,.,
Cc1cccc(Nc2nc(-c3ccccn3)cs2)n1,173*,99,-6,68,80,68,1,
